This is a sample that favours compounds with a hit; in the whole collection about 15% have one here.
TDP1 cell CPT: DT40-hTDP1 cell growth loss with CPT | chicken DT40 Tdp1-/-;hTDP1 cells + 20 nM CPT, ATP luminescence, 48 h | Potency, µM (titrated, usually from 46.2 µM), for the others: top-dose activity change, negative = growth inhibition, usual class: inhibitors | 420,000 tested, 12% active; also: nearly all actives have a fitted effect of over 55% in size
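Chicken DT40 Tdp1-/- cells stably complemented with human TDP1 were seeded at 400 cells/well in medium containing 20 nM camptothecin, exposed to pin-transferred compounds, and grown at 37 °C for at least 48 hr. Viability was read as ATP luminescence.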
Gal4-VP16 FLuc: Gal4-VP16 reporter inhibition counter-screen; Drosophila S2 Gal4-VP16 UAS-luciferase, luminescence, 20 h; Potency, µM (titrated, usually from 53.6 µM), for inactives: top-dose activity, negative = inhibition, hits mostly inhibitors; 310,000 tested, 3.5% active;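 also: Gal4-VP16 expression switched on by copper sulfate through the metallothionein promoter; nearly all actives have a fitted effect of over 50% in size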
12-LOX inh: inhibitors of human 12S-lipoxygenase ALOX12. AID 1671190. Potency, µM (top dose mostly 108 µM), for the others: top-dose activity change, negative = inhibition, hits mostly inhibitors. 580,000 tested, 1.1% active. purified 12hLO, xylenol orange hydroperoxide absorbance
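Purified human 12hLO at 150 nM in 25 mM Hepes, 0.01% Triton X-100, pH 7.0, preincubated 15 min at room temperature with compound. Reaction started with 40 uM arachidonic acid, 30 min at room temperature. Hydroperoxide measured by Fe-xylenol orange, 573/405 nm absorbance ratio.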
RORg inh: ROR gamma (mouse) transcription inhibition; Drosophila S2 Gal4-RORgamma UAS-luciferase reporter, 20 h; P51450; Potency, µM (top dose mostly 53.6 µM), for the others: top-dose activity change, negative = inhibition, most hits filed as inhibitors; 310,000 tested, 5.4% active; AID 2551; also: nearly all actives have a fitted effect of over 60% in size
Target sequence (P51450 whole entry, looked up, the tested form may be a part): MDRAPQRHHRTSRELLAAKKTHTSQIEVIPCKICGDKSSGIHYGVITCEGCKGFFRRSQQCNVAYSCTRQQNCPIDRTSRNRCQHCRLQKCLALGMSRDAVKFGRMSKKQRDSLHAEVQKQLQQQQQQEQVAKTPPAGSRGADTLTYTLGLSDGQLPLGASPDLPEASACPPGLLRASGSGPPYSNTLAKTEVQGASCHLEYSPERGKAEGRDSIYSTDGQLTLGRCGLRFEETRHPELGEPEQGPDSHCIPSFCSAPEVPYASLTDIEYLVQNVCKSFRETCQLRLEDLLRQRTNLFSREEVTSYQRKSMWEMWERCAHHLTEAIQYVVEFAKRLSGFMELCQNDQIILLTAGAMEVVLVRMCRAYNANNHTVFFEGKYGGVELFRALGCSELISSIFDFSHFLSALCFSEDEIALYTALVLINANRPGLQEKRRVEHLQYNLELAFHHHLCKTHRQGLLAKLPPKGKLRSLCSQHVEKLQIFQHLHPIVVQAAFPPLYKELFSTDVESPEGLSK
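ROR gamma transcriptional activity was tracked as Gal4-UAS luciferase output in stably transfected Drosophila Schneider cells, with compound added 1 hr before 700 uM copper sulfate induction and a 20 hr ambient-temperature incubation.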
ELG1 DNA repair: blocks ELG1-dependent DNA repair in HEK293T cells; HEK293T ELG1-luciferase reporter, luminescence, 16 h; DNA damage induced by 5-fluorouridine; Potency, µM (highest dose often 46.1 µM), for the others: at the top dose activity change, negative = inhibition, most hits filed as inhibitors; 330,000 tested, 2.3% active; AID 504467; also: nearly all actives have a fitted effect of over 55% in size
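DMSO vehicle served as the neutral condition. Each well held 2,000 cells given 5-fluorouridine plus compound; after 16 hr at 37 °C/5% CO2, ONE-Glo was added and luciferase measured 30 min later.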
DT40 TDP1 no CPT: qHTS for Inhibitors of human tyrosyl-DNA phosphodiesterase 1 (TDP1): qHTS in cells in absence of CPT; DT40 Tdp1-/- hTDP1 cells, no CPT, ATP luminescence, 48 h; Potency, µM (titrated, usually from 46.2 µM), for the others: at the top dose activity change, negative = growth inhibition, usual class: inhibitors; 420,000 tested, 15% active; AID 686978, 2013; also: nearly all actives have a fitted effect of over 55% in size
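Chicken DT40 Tdp1-/- cells stably complemented with human TDP1 were seeded at 400 cells/well with DMSO in place of 20 nM camptothecin. After compound pinning, cells grew at least 48 hr at 37 °C; viability read by CellTiter-Glo luminescence.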
* hit, by the source's call; i = inactive; ? = inconclusive; . = no result given; ! = not confirmed by another sample; [ ] = another dose, or the depositor's remark. Calls follow the shape of the dose curve; as a rule, active = well fitted curve in the direction sought with a large enough effect; inconclusive = small, poorly fitted or top-dose-only effect, or another doubt; inactive = no such curve, though single readings can be large; an effect the other way counts as inactive or inconclusive. % is scaled to controls: 0 for no effect and ±100 for the full control effect; potency is read from the fitted curve at half-maximal effect.

SMILES	TDP1 cell CPT	Gal4-VP16 FLuc	12-LOX inh	RORg inh	ELG1 DNA repair	DT40 TDP1 no CPT
Cc1ccc(NC(=O)NC2CCCCCCC2)cc1	-6%	?	7%	27%	?	-5%
Clc1nssc1=Nc1ccc(Br)cc1	10µM*	?	4µM*	?	?	13µM*
CCc1nc(CN2CCCC(CO)(CC3CC3)C2)cs1 (centres undefined)	.	.	26%	.	.	.
COc1ccc2c(C)c(CCC(=O)NCc3ccc(S(N)(=O)=O)cc3)c(=O)oc2c1C	.	.	4%	.	.	.
CCOC(=O)c1c(-n2cnnn2)sc2c1CCCC2	-22%	-26%	-20%	-14%	-10%	-21%
CCOc1ccc(CCNC(=O)CCc2c(C)nc3c(c(C)nn3-c3ccccc3)c2C)cc1OCC	15µM*	.	-24%	.	.	13µM*
COCC1CN(C(C)=O)CC12CCN(Cc1sccc1C)CC2 (centres undefined)	.	.	1%	.	.	.
Cn1c(/C(C#N)=C(\O)c2cc(Cl)sc2Cl)nc2ccccc21	18µM*	4.5µM*	29%	4.5µM*	5%	?
COc1ccc(OC)c(C(=O)COC(=O)c2ccc(Cl)c(S(N)(=O)=O)c2)c1	.	.	-3%	.	.	.
Cc1cc(C)cc(NC(=S)N2CCN(c3ccc(F)cc3)CC2)c1	-20%	-25%	-5%	7.1µM*	9%	-9%
COCCN1CCC(CN(Cc2ccncc2)C(=O)[C@@H]2C[C@@H]3C=C[C@H]2C3)CC1	.	.	43%	.	.	.
COC(=O)CC1Oc2ccccc2N(Cc2ccccc2)C1=O (centres undefined)	7%	-10%	442%	2%	?	-15%
COc1ccc(NC(=O)c2nc3cc(C)c(C)cc3nc2N2CCOCC2)cc1	.	.	9%	.	.	.
CCc1ccc(S(=O)(=O)NCCc2csc(-c3ccccc3)n2)s1	?	?	?	-4%	-12%	23µM*
COc1ccc(NC(=O)c2cc(C3CCCCN3C(=O)Cc3ccc(N(C)C)cc3)on2)c(C)c1 (centres undefined)	21µM*	.	6%	.	.	?
Cc1ccc(NC(=O)C(Nc2ccccc2)c2ccccc2)cc1 (centres undefined)	0%	-3%	0%	-15%[10 µM]	4%	-1%
CCn1c(SCC(=O)NC2CCCCC2)nnc1-c1cc2cccc(OC)c2o1	?	-3%	0%	-23%	?	23µM*
Cc1ccc(N(C(=O)CNC(=O)c2ccco2)C(C(=O)NCC2CCCO2)c2ccccc2)cc1C (centres undefined)	-29%	3%	1%	8%	?	21µM*
CCCSc1ccc([C@@H]2[C@@H]3C(=O)N(C)C(=O)[C@@H]3[C@]3(C(=O)OC)CCCCN23)cc1OC	?	.	?	.	-1%	23µM*
COc1ccc(CN2CCC3(CC2)CC(O)CCO3)cc1 (centres undefined)	.	.	1%	.	.	.
C(=C1/CCCC2=C1Nc1ncnn1C2c1ccccc1)/c1ccccc1 (centres undefined)	.	4µM*	.	2.8µM*	?	.
Cc1cccc(-n2cnc3cc(C(=O)NCCN4CCOCC4)ccc32)c1	-14%	.	-4%	.	.	-25%
Cc1cc2ccccc2n1CC(=O)NCCCCCC(=O)O	.	.	-4%	.	.	.
Cc1ccc(-c2c(NC(=O)CN3CCC(C(N)=O)CC3)oc3ccc(Cl)cc3c2=O)cc1	.	.	11%	.	.	.
CCc1ccc(NC(=O)C(CC)Sc2nc3cc4c(cc3c(=O)n2Cc2ccco2)OCO4)cc1 (centres undefined)	18µM*	-9%	0%	0%	1%	?
SMILES	TDP1 cell CPT	Gal4-VP16 FLuc	12-LOX inh	RORg inh	ELG1 DNA repair	DT40 TDP1 no CPT
CS(=O)(=O)CCN1C[C@@H](C(=O)O)[C@H](c2cccnc2)C1	.	.	31%	.	.	.
Cc1ccccc1-n1cc(CNCc2c(C(=O)N(C)C)nc3ccc(Cl)cn23)cn1	?	-1%	22%	21%	-16%	?
COc1ccccc1Nc1nc(C)cs1	-8%	?	?	11µM*!	?	2%
COc1cc(OC)c2c(-c3cccc(-c4ccc(F)c(Cl)c4)c3)cc(=O)oc2c1	?	.	-2%	.	?	23µM*
CCn1c(C)nc2cc(C(=O)N/N=C/c3ccc(O)c(O)c3O)ccc21	26µM*	-6%[10 µM]	-21%	0%	?	?
CCNc1nc(NCC)nc(N(C#N)C(C)C)n1	8%	13%	-11%	1%	?	6%
O=C([C@@H]1C[C@H](Oc2cccnc2)CN1C(=O)c1cc2ccccc2[nH]1)N1CCCC1	.	.	5%	.	.	.
C[C@@H]1CN(Cc2ccc3c(c2)CN(C(=O)CN2CCOc4ccccc4C2)CCO3)C[C@H](C)O1	-4%[9.04 µM]	.	15%	.	.	-23%
O=C(CSc1ccc(Br)cc1)c1cccc2ccccc12	.	.	-25%	.	.	.
O=C1CCC(C(=O)N2C[C@@H](COCC3CC3)[C@H](c3ccccn3)C2)=NN1	.	.	83%	.	.	.
CC1Cc2ccccc2N1CC(=O)Nc1cc(S(=O)(=O)N2CCOCC2)ccc1Cl (centres undefined)	?	.	-6%	.	.	23µM*
Cc1ccccc1-n1c(SCC(=O)Nc2ccccc2Cl)nc2n[nH]c(C)c2c1=N	16µM*	-8%	14%	30%	-3%	18µM*
Cc1ccc(S(=O)(=O)/N=C2\C=C(NS(=O)(=O)c3ccccc3)C(=O)c3ccccc32)c(C)c1	15µM*	.	?	.	.	?
COc1ccc(OC)c(S(=O)(=O)NCCc2csc(-c3cccc(F)c3)n2)c1	?	.	-18%	.	.	?
CC(C)Cc1ccc(C(C)C(=O)Nc2nccs2)cc1 (centres undefined)	?	?	-11%[57.4 µM]	13µM*	-12%	?
COc1ccc(-c2cc(C(=O)NCCN3CCOCC3)c3ccccc3n2)cc1	-24%	8%	0%	17%	22%	?
Cc1ccc(-n2ncc(C(=O)NCCN3CCCC3)c2C2CCN(C(=O)OC(C)(C)C)CC2)cc1	23µM*	.	-12%	.	.	?
O=C(c1cccnc1)N1CC(Oc2ccc(-c3noc(-c4ccccc4)n3)cc2)C1	.	.	36%	.	.	.
COCCNCCCCOc1ccc(Br)cc1C	?	-11%	?	-7%	9%	23µM*
CC1CCC2(CCc3cc4c5c(c(=O)oc4cc3O2)CCCC5)CC1 (centres undefined)	.	.	-24%	.	.	.
O=C(C[C@H]1C[C@H](C(=O)N2CCOCC2)[C@@]2(CCC3CCCC3)c3[nH]c4ccc(Cl)cc4c3CCN2C1=O)NCCc1ccccn1	16µM*	.	-27%	.	14%	16µM*
S=C(N/N=C1/CC2CC=CC12)NC1CCCCC1 (centres undefined)	.	.	35µM*	.	.	.

Compound activity (PubChem)
